PubChem BioAssay (EPA / NIEHS)
Records with an inconclusive call do not appear. Active and inactive are the calls of the source. Rule for the calls: active = hit-call score of the fitted dose curve at least 0.9, where 1 is the maximum; inconclusive = response in the unintended direction; inactive = score below 0.9.

Assay: ACEA_ER_AUC_viability: ACEA Biosciences xCELLigence Real-Time Cell Analysis on Estrogen Receptor Agonism for Viability (AID 2283782);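 note: hit means loss of impedance signal meaning reduced cell growth or viability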
Method in brief: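 Read-out: real-time electrical impedance (RT-CES) area under curve, loss of signal taken as reduced viability, normalized to DMSO baseline. T-47D cells, charcoal-stripped serum medium, compounds up to 100 uM final, continuous exposure, 80 h.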

Compound	outcome	AC50
Cc1cccc(C)c1[N+](=O)[O-]	inactive	
C=C(C)[C@@H]1CCC2=CC(=O)C[C@@H](C)[C@]2(C)C1		80.7 µM (active)
CNC[C@H](O)c1cccc(O)c1		50 µM (active)
CCCC/C=C\CCCCCCCCCC=O		91.2 µM (active)
CC(C)=CCC[C@](C)(O)[C@@H]1CC=C(C)CC1		84.5 µM (active)
C=CC(=O)NCOCC(C)C	inactive	
CCCCN		45.1 µM (active)
O=C1c2ccccc2C(=O)N1SC1CCCCC1		50 µM (active)
CC(=O)OCC=Cc1ccccc1	inactive	
O=S(=O)(O)NC1CCCCC1		50 µM (active)
CC(CCO)CCCC(C)(C)O (stereo unspecified)		50.5 µM (active)
COc1ccc(NC(=O)CC(C)=O)cc1	inactive	
CC1(C)[C@@H]2CC[C@@]1(C)[C@H](O)C2	inactive	
CCCCCNCCCCC	inactive	
CCCCCCOC(=O)CCCCC	inactive	
Cc1ccc2ccccc2n1	inactive	

Compound	outcome	AC50
Cc1ccc(C=O)s1		50 µM (active)
CC1=CCC2C(C1)C2(C)C (stereo unspecified)	inactive	
CC1=CC(=O)NS(=O)(=O)O1	inactive	
CCN(CC)c1ccc2c(-c3ccccc3C(=O)O)c3ccc(=[N+](CC)CC)cc-3oc2c1		29.1 µM (active)
CSc1nc(NC2CC2)nc(NC(C)(C)C)n1	inactive	
CCC(C)(O)CCC=C(C)C (stereo unspecified)		79.1 µM (active)
CC(C)=CCC/C(C)=C/COC=O	inactive	
CC(C)(C)C(=O)c1ccccc1	inactive	
CC(=O)C(=O)O		78 µM (active)
CC(=O)OCc1ccc2c(c1)OCO2	inactive	
O=c1oc(=O)c2cc3c(=O)oc(=O)c3cc12	inactive	
CN(C)CCCN	inactive	
CC(C)C(C)(C)C(C)(C)C(C)(C)S	inactive	
c1ccc2sc(SN(C3CCCCC3)C3CCCCC3)nc2c1		81.8 µM (active)
CC(=O)OCCOC(C)=O	inactive	
